V-ATPase pH: yeast V-ATPase proton transport regulation by pHLuorin; S. cerevisiae, pHLuorin cytosolic pH fluorescence; hit rate 0.37% among 350,000; AID 504577; response, % at 10 µM; in the data active means response mostly above about 7.3%, no sharp cut-off; inactive means mostly below about 5.4%; further: actives read high
NALP3 yeast inh: inhibitors of NALP3 inflammasome in yeast | hit rate 0.39% among 330,000 | AID 2825 | Yeast reconstituted NLRP3/ASC/caspase-1, beta-gal luminescence, 24 h | inhibition, % at 10 µM;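 active means inhibition of 50% or more; inactive means inhibition below 50%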;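 further: plate controls were induced DMSO wells for no effect and uninduced yeast grown without galactose for full effect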
NALP1 inh: NALP1 inhibition. S. cerevisiae NALP1/ASC/caspase-1 growth, X-gal OD620, 72 h. inhibition, % at 10 µM. hit rate 0.61% among 280,000. AID 2071; in the data active means inhibition mostly above about 24%, no sharp cut-off; inactive means mostly below about 32%
tim23-1 inh: inhibits growth of tim23-1 mutant yeast; S. cerevisiae tim23-1 growth, BacTiter-Glo luminescence, 24 h; hit rate 1.3% among 330,000; inhibition, % at 20 µM;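 active means growth inhibition of the mutant yeast at or above 50%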;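 further: temperature-sensitive mutant grown at 25 °C; plate controls were DMSO-treated mutant yeast for no effect and medium wells lacking yeast for full effect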
TIM10 inh: inhibits growth of TIM10 yeast strain; S. cerevisiae TIM10 strain growth, BacTiter-Glo luminescence, 24 h; hit rate 1.4% among 330,000; inhibition, % at 10 µM;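 active means inhibition of 40% or more at the single tested concentration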;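 further: wild-type TIM10 isogenic control strain grown at permissive 25 °C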
tim10-1 inh: inhibits growth of tim10-1 mutant yeast. AID 463190. hit rate 2.2% among 330,000. S. cerevisiae tim10-1 ts strain growth, BacTiter-Glo, 24 h. inhibition, % at 20 µM;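 active means inhibition of at least 40%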;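 further: mutant grown at 25 °C; 0% = DMSO wells with yeast and 100% = wells holding no yeast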
tim10-1 conf: confirmation of tim10-1 mutant yeast growth inhibitors. shares compounds with tim10-1 inh. S. cerevisiae tim10-1 ts strain growth, BacTiter-Glo, 24 h. inhibition, % at 20 µM. hit rate 56% among 7,400. AID 463213;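 active means inhibition of yeast growth at or above a set limit in either of two repeat tests at 20 µM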;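 further: tim10-1 mutant grown at permissive 25 °C to find synthetic lethal compounds; 0% = DMSO yeast wells and 100% = medium wells without yeast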
* hit, by the source's call; nt = not tested or not shown. A selection: hits, their analogues and other compounds. The true share with any hit is near 4.2%.

SMILES	V-ATPase pH	NALP3 yeast inh	NALP1 inh	tim23-1 inh	TIM10 inh	tim10-1 inh	tim10-1 conf
N#Cc1nc(-c2ccccc2Cl)oc1NCc1ccco1	0	8	8	42	-4	40*	29
CNc1cccc2c1C(=O)c1ccccc1C2=O	-4	nt	3	nt	nt	nt	nt
Cc1nn(-c2ccc(C(=O)N3CCN(S(=O)(=O)c4ccccc4C(F)(F)F)CC3)cc2)c(C)c1Cl	9	24	nt	14	20	11	nt
O=C(CSc1nnc(-c2ccc(O)cc2)n1Cc1ccco1)c1cccs1	-4	20	13	-5	-3	-13	nt
O=C1CCSc2ccc(Cl)cc2N1Cc1ccc(Cl)cc1	-4	6	-2	48	18	45*	24
CCn1c(=O)n(CC)c2cc(N3CCCC3)c(NC(=O)c3ccc(C)cc3)cc21	-1	15	2	32	-9	42*	-15
COc1cc(NC(=O)c2ccc(N)nc2)cc(C(=O)Nc2cccc(C(F)(F)F)c2)c1	-4	12	nt	11	2	7	nt
Cc1ccc(C(=O)Nc2ccc(C)c(S(=O)(=O)N3CCOCC3)c2)c(C)c1	3	10	6	19	-2	15	nt
Cc1ccc(NC(=O)CCc2ccc(S(=O)(=O)N3CCOCC3)cc2)c(Cl)c1	4	7	nt	18	0	20	nt
COc1cccc(CN2C(=O)[C@H]3Cc4c([nH]c5ccccc45)C(C)(C)N3C2=O)c1	2	5	nt	31	35	45*	30
CN1C(=O)C2(c3ccccc31)N(C)CC(c1ccccn1)C21SC(=S)N(Cc2ccco2)C1=O (stereo unspecified)	0	3	-1	41	33	47*	30
Cc1nc2scc(-c3ccccc3)c2c(=O)n1N=C1C=CC(=O)C=C1	nt	22	-19	12	22	28	nt
CCCC(C)C(=O)Nc1nc(C)c(-c2csc(Nc3ccc(Cl)cc3)n2)s1 (stereo unspecified)	1	-4	0	39	30	44*	19
COc1ccc(NC(=O)c2ccc(NCCCN3CCOCC3)c([N+](=O)[O-])c2)cc1	1	33	10	0	15	-19	nt
COc1ccc(C(=O)NCCOC(C)C)cc1OC1CCN(C(C)=O)CC1	4	21	-16	-12	-6	-7	nt
O=c1c2ccccc2oc2cc(NCCCN3CCOCC3)ccc12	-2	17	-5	6	-3	41*	7
Cc1ccc(Sc2nnc(Cc3ccccc3)c3ccccc23)cc1	1	22	48	34	24	41*	27
CCn1c(=O)n(CC)c2cc(N3CCCC3)c(NC(=O)c3cc(Br)ccc3OC)cc21	nt	9	8	40	4	44*	-3
O=C(O)c1cc(-c2ccc(/C=C3\NC(=O)N(c4ccc(Cl)cc4)C3=O)o2)ccc1Cl	-6	12	15	21	14	12	nt
COc1cc(S(=O)(=O)N2CCN(c3ccccc3F)CC2)ccc1Cl	0	6	8	17	11	43*	30
O=C(Nc1nnc(C2CCCCC2)s1)c1ccco1	0	13	20	32	24	45*	35*
Cc1cccc(NC(=O)CSc2c3c(nc4ccccc24)CCC3)n1	nt	12	-5	16	14	24	nt
Cc1sc2ncnc(N3CCCCC3C)c2c1C (stereo unspecified)	1	23	-1	28	6	42*	22
Nc1ccccc1Nc1cc(-c2ccccc2)nn1-c1cccc(Cl)c1	-1	22	25	48	20	44*	16
COc1ccccc1-n1c(SCC(=O)NC2CCS(=O)(=O)C2)nc2cc([N+](=O)[O-])ccc21 (stereo unspecified)	1	1	23	3	7	10	nt
SMILES	V-ATPase pH	NALP3 yeast inh	NALP1 inh	tim23-1 inh	TIM10 inh	tim10-1 inh	tim10-1 conf
CCOC(=O)c1ccc(N2C(=O)C=CC2=O)cc1	3	20	108*	23	14	82*	92*
CCOC(=O)C1CCN(C(c2cccnc2)c2c(NC(=O)c3ccco3)sc(C)c2C)CC1 (stereo unspecified)	0	13	13	2	-6	6	nt
CCn1c(SCC(=O)Nc2sc3c(c2C#N)CCCC3)nnc1-c1ccncc1	0	17	-14	20	6	6	nt
O=C1C(Cc2ccccc2)Nc2ncnc(N3CCN(c4ccccc4)CC3)c2N1Cc1ccc(Br)cc1 (stereo unspecified)	-4	18	nt	27	17	14	nt
O=C(N=C1SCC(=O)N1c1ccccc1Cl)c1ccccc1	3	19	9	35	8	42*	24
O=C(NCc1ccccn1)c1ccc(S(=O)(=O)Nc2ccccc2F)cc1	3	11	10	-2	-8	-1	nt
O=S(=O)(c1ccc(Cl)s1)N1CCN(Cc2ccccc2)CC1	-2	32	4	27	-2	24	nt
S=C(NCCc1ccc(Cl)cc1)NC1CCCC1	-2	36	-28	21	9	43*	13
C=CCN1C(=O)/C(=C2\SC(N3CCOCC3)=NC2=O)c2cc(Br)ccc21	-4	23	nt	41	29	51*	8
Cc1sc2nc(SCc3nc4ccccc4[nH]3)n(Cc3ccco3)c(=O)c2c1C	-4	-8	15	46	29	52*	35*
Cc1ccc(-c2cc(-c3ccccc3)c3c(N)c(S(C)(=O)=O)sc3n2)cc1	-3	11	-4	24	34	49*	43*
O=C(O)Cn1cnc2c(oc3ccccc32)c1=O	0	-5	4	8	-2	4	nt
N/C(=N\c1nc(CSc2ccc(Cl)cc2)cc(=O)[nH]1)Nc1cccc2ccccc12	3	-7	5	9	-4	0	nt
CC(C)(C)C(=O)Nc1c(Cl)cccc1OC(F)(F)F	0	-2	6	6	10	-12	nt
CC1CCN(c2c([N+](=O)[O-])nn(-c3ccc4c(c3)OCCO4)[n+]2[O-])CC1	3	23	5	38	22	44*	29
COCCNC(=S)N/N=C(\C)c1cccc(C(F)(F)F)c1	0	4	0	26	34	45*	15
CCOc1ccccc1C=Nc1ccccc1C(=O)Nc1ccccc1	2	13	21	36	36	46*	29
C=CCNC(=S)NNc1nc2c(c(=O)[nH]1)C1(CCCC1)Cc1ccccc1-2	4	-17	8	37	34	48*	38*
COc1cccc(/C=N/NC(=O)c2nc(-c3ccccc3)cc(-c3ccccc3)n2)c1O	-1	18	10	37	35	33	nt
O=C(Cc1cccs1)Nc1nc2c(s1)CCCC2	3	42	12	27	-8	27	nt
O=C1OCCC1=CN1CCCCC1	0	nt	nt	nt	nt	nt	nt

Compound activity (PubChem)
